Source: PubChem BioAssay (NCATS)
Inconclusive results are not listed. Active and inactive are the calls of the source. The call rests on the fitted dose curve; in most records, active means well fitted inhibition curve with a large enough effect in the signal ratio, with a control signal flat (not every such curve was filed as active); inconclusive means small, poorly fitted or top-dose-only effect, or effect the other way, or a change in a side signal; inactive means no such curve, though single readings can be large or run the other way; the % refers to the signal ratio.

Target: Peroxisome proliferator-activated receptor delta (Homo sapiens) (UniProt Q03181)
Sequence (Q03181 whole entry, looked up): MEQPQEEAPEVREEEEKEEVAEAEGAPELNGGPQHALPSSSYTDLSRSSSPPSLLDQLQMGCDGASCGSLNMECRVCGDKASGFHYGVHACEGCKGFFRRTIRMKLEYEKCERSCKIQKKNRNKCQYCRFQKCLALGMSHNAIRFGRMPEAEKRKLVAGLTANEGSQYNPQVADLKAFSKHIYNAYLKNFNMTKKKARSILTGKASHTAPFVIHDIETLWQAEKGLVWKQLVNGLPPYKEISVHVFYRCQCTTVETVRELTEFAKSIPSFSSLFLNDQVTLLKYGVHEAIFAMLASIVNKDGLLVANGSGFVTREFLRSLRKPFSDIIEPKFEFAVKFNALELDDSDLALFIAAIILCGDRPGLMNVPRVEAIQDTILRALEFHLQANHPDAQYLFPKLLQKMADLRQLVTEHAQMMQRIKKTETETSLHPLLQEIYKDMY
Assay: qHTS assay for small molecule antagonists of peroxisome proliferator-activated receptor delta signaling (AID 588535)
Conditions: HEK293T PPARd-UAS-bla, beta-lactamase FRET ratio, 18 h; series mostly up to 76.7 µM; activity change, negative = inhibition: at the top concentration
Description: NIH Chemical Genomics Center [NCGC] U.S. Environmental Protection Agency [EPA] National Institutes of Environmental Health Sciences [NIEHS] National Toxicology Program [NTP] NCGC Assay Overview The Peroxisome proliferator-activated receptors (PPARs) are lipid-activated transcription factors of the nuclear receptor superfamily with three distinct subtypes namely PPAR alpha, PPAR delta (also called PPAR beta) and PPAR gamma. All these subtypes heterodimerizes with Retinoid X receptor (RXR) and have different physiological functions. […] This role of PPAR delta implicates the potential use of its ligands in the treatment of metabolic disorders.
NCGC Assay Protocol Summary Using a beta-lactamase reporter-gene under control Peroxisome Proliferator-Activated Receptor delta (PPAR-delta) response element, a cell-based assay [GeneBLAzer (PPAR-delta-UAS-bla assay developed by Invitrogen] was used to measure PPAR-delta ligands signaling. GeneBLAzer PPAR-delta-UAS-bla HEK293T cells were used with assay medium containing 2% charcoal/dextran FBS. The assay was performed in clear bottom black Greiner 1536-well plates. Library compounds were measured for their ability to inhibit the reporter gene activity. Compounds were screened in a titration series in 1536-well format. The fluorescence intensity (405 nm excitation, 460/530 nm emission) was measured using an EnVision plate reader. […] Concentration-response titration points for each compound were fitted to the Hill equation yielding concentrations of half-maximal inhibition (IC50) and maximal response (efficacy) values. qHTS protocol for PPAR-delta beta-lactamase assay in antagonist mode [Step] [Parameter] [Value] [Description] 1. Reagent; 5 uL; 4000 cells/well 2. Incubation; 37 C for 5 hrs 3. Compounds; 23 nL; 0.59 nM to 92 uM 4. […] Incubation; 37 C for 18 hrs 7. Detection reagent; 1 uL of CCF4-dye 8. Incubation; RT for 2 hrs 9. Detection; Fluorescence; Envision plate reader

| Structure (SMILES) | activity change, negative = inhibition |
| --- | --- |
| OCc1cccc(Oc2ccccc2)c1 | 17.2% (inactive) |
| CCCCOC(=O)c1ccccc1 | -5.31% (inactive) |
| CCCCCCCCCCCCCCCCCCN | 6.91% (inactive) |
| CC/C=C/CCCCCCCCCCOC(C)=O | 6.63% (inactive) |
| O=S(c1ccc(Cl)cc1)c1cc(Cl)c(Cl)cc1Cl (stereo not given) | -33.8% (inactive) |
| CN=C(N)NCC1CCOC1 (stereo not given) | 8.22% (inactive) |
| C=CC(=O)OCCOc1ccccc1 | -13.6% (inactive) |
| CC(C)C[C@H](NC(=O)OCC1c2ccccc2-c2ccccc21)C(=O)O | 15% (inactive) |
| NCCCCCCCCCCC(=O)O | 10.1% (inactive) |
| CCC(C)OC(=O)N1CCCCC1CCO (stereo not given) | 26.9% (inactive) |
| CCCCN(CCCC)CCCC | 4.61% (inactive) |
| N[C@@H]1[C@@H](O)[C@H](O)[C@@H](CO)O[C@H]1O | 16.4% (inactive) |
| CC(=O)/C=C/C1C(C)=CCCC1(C)C (stereo not given) | 3.17% (inactive) |
| O=C(c1ccc(Cl)cc1)c1ccc(Cl)cc1 | 14.6% (inactive) |
| CCCCC(CC)C(=O)OCCOCCOCCOC(=O)C(CC)CCCC (stereo not given) | 22.7% (inactive) |
| O=C(Cl)c1ccc(C(=O)Cl)cc1 | 12.7% (inactive) |
| CC1=CC2C3CC(C=C3C)C2C1 (stereo not given) | -2.37% (inactive) |
| CCCCC(CC)COC(C)=O (stereo not given) | 7.89% (inactive) |
| CC(=O)Nc1ccc(N=Nc2cc(C)ccc2O)cc1 | -0.456% (inactive) |
| O=C(c1ccccc1)c1ccc(O)c(O)c1O | 16.8% (inactive) |

| Structure (SMILES) | activity change, negative = inhibition |
| --- | --- |
| CC1(C)C(C=C(Cl)Cl)[C@H]1C(=O)OCc1cccc(Oc2ccccc2)c1 (stereo not given in full) | 12.6% (inactive) |
| Nc1cc(Cl)nc(C(=O)O)c1Cl | 0.872% (inactive) |
| Cc1ccc(N=Nc2c(O)ccc3ccccc23)c(C)c1 | 2.24% (inactive) |
| CCCCCCCC/C=C\CCCCCCCC(=O)OC | 1.44% (inactive) |
| CC(C)(C)[C@H](O)[C@H](Cc1ccc(Cl)cc1)n1cncn1 | 21.2% (inactive) |
| CS(C)=O | 1.64% [at 54 mM] (inactive) |
| CCC/C(=N\OCC)C1=C(O)CC(O)(CC(C)S(=O)(=O)CC)CC1=O (stereo not given) | 21.8% (inactive) |
| Cc1ccc2c(c1)C(=O)OC2=O | 12.9% (inactive) |
| CC(=O)OC(C)(C)C1CC=C(C)CC1 (stereo not given) | -5.47% (inactive) |
| C/C(=C\C(C)CC(C)CC(C)C)C1CC(=O)OC1=O (stereo not given) | 11.9% (inactive) |
| C=C(C)C(=O)OCC(CC)(COC(=O)C(=C)C)COC(=O)C(=C)C | 16.1% (inactive) |
| CC(=O)c1c(C)c([N+](=O)[O-])c(C(C)(C)C)c([N+](=O)[O-])c1C | 6.41% (inactive) |
| CC(C)=CCC/C(C)=C\CO | -4.8% (inactive) |
| O=C=NCCCCCCN=C=O | -0.132% (inactive) |
| O=C(O)C(c1ccc(Cl)cc1)c1ccc(Cl)cc1 | 1.92% (inactive) |
| CCCCCCCCCCCCCC(=O)OC | -5.13% (inactive) |
| CC(C)c1cccc(C(C)C)c1 | 11.1% (inactive) |
| CCCCCCCCCCCCCCCCCC#N | 1.09% (inactive) |
| CCCCCCC(O)CCCCCCCCCCC(=O)OC (stereo not given) | 16.8% (inactive) |
| CC(C)(C)C1CCC(O)CC1 (stereo not given) | -0.199% (inactive) |
